The values below come from ChEMBL document CHEMBL1157539, “Thousands of chemical starting points for antimalarial lead identification” (Nature, 2010).

Structures are written as SMILES.

The experiment deals with HepG2. In words: GSK_TCMDC: Percent inhibition of human HepG2 cell line. Test compounds present at 10uM. It is filed as functional.
In the case of `O=c1cc(NCCCN(Cc2ccccc2)Cc2ccccc2)[nH]c2ccccc12`, the Inhibition is on record as 7%.

Consider `CNC(=O)c1c(NC(=O)c2cccs2)sc2c1CCCC2`, for which the Inhibition was 2%.

The compound `NCC1CCCN1Cc1ccc(-c2cccc(-c3nc4cc(F)ccc4[nH]3)c2)cc1.O=C(O)C(F)(F)F` (stereo not given) yielded an Inhibition of 38%.

On to `COc1cccc(CNC(=O)c2ccnc(-c3cccc(CN(C)C4CCN(C)CC4)c3)c2)c1.O=C(O)C(F)(F)F`, for which the Inhibition was found to be 19%.

In turn, `CCCC(C)Nc1nc(C)cc(NCCC(=O)Nc2ccc(OC)cc2)n1.O=C(O)C(F)(F)F` (stereo not given) displayed an Inhibition of 12%.

The compound `Cn1cnc2c(Nc3ccncc3)nc(-c3ccc4ccccc4c3)nc21` returned an Inhibition of 55%.

Compound `Cc1nc2ccc3ccc(CNc4ccc5c(c4)CN([C@@H](CCC(=O)O)C(=O)O)C5=O)cc3c2c(=O)[nH]1` [OSI-7904] displayed an Inhibition of 41%.

In turn, `COc1cccc(C(=O)NCc2cccs2)c1OCc1ccccc1` returned an Inhibition of 0%.

`COc1ccc2ncc(F)c(CCN3CCC(CNCc4cccc5c4OCO5)CC3)c2n1.Cl` yielded an Inhibition of 39%.

Compound `CCN(CC)CCNC(=O)c1ccc(N/C=C2\C(=O)Nc3ccc(S(=O)(=O)Cc4c(Cl)cccc4Cl)cc32)cc1` gave an Inhibition of 25%.

`FC(F)(F)c1ccc2[nH]c(-c3ccc(-c4cccc(CN5CCC(CCN6CCCCC6)CC5)c4)cc3)nc2c1.O=C(O)C(F)(F)F` showed an Inhibition of 100%.

Compound `CCNc1cc(C(=O)N[C@@H](Cc2ccccc2)[C@H](O)CNC2CCC(C)(C)C2)cc(N2CCCCS2(=O)=O)c1.Cl` (stereo not given in full) came in with an Inhibition of 3%.

`CCc1ccc(NC(=O)N(CCCn2ccnc2)Cc2csc(-c3ccc(CNCc4ccccc4)cc3)n2)cc1.O=C(O)C(F)(F)F`: the Inhibition came out at 9%.

In turn, `O=c1cc(NCCC(CNCc2ccoc2)NCc2cc(Br)cc(Br)c2)[nH]c2ccccc12` (stereo not given) gave an Inhibition of 0%.

`O=C(O)C(F)(F)F.OCC1CCN(Cc2cccc(-c3ccc(-c4nc5cc(C(F)(F)F)ccc5[nH]4)s3)c2)CC1`: the Inhibition is recorded as 0%.

Take `O=C(Nc1ccc(Cn2nc(Cl)c(N3CCCNCC3)cc2=O)cc1)Nc1ccc(-c2ccccc2)cc1.O=C(O)C(F)(F)F`: the Inhibition stood at 89%.

In turn, `O=C(Nc1ccc(Cl)cc1)Nc1ccc(-c2csc(-c3nc4ccccc4[nH]3)c2)cc1` yielded an Inhibition of 59%.

Regarding `COc1cccc2cc(C(=O)N[C@@H](CC(C)C)C(=O)N[C@H](C=NN3CC(=O)NC3=O)CC(C)C)oc12`, the Inhibition is on record as 3%.

`COc1ccc(C2=CCN(c3ccc(Cl)c(Cl)c3)C2=O)cc1OCCN1CCCCC1.Cl` displayed an Inhibition of 19%.

Turning to `Nc1ccc(-c2ccc3ccnc(N)c3c2)cn1.O=C(O)C(F)(F)F`, the Inhibition is 43%.

Compound `O=C(COc1ccc(C(=O)c2ccccc2)cc1)Nc1nccs1` displayed an Inhibition of 0%.

Turning to `O=C(N[C@H]1CCN(Cc2ccc(OCCN3CCCC3)c(Cl)c2)C1)c1ccc(Cl)c(Cl)c1.O=C(O)C(F)(F)F`, the Inhibition was determined as 68%.

With `COc1ccc2nccc(N3CCC(SCCNS(=O)(=O)c4ccc5c(c4)OCCO5)C3)c2n1.Cl` (stereo not given), the Inhibition is reported as 36%.

For the compound `Cc1ccn2c(N(Cc3ccccc3)C(=O)c3ccc(Cl)c(Cl)c3)c(-c3ccccc3)nc2c1`, the Inhibition turned out to be 0%.

`COC(=O)C(c1ccc(NC(=O)[C@H](CC(C)C)NC(=O)OC(C)(C)C)cc1)c1ccc(NC(=O)[C@H](CC(C)C)NC(=O)OC(C)(C)C)cc1` had an Inhibition of 0%.

`COc1ccc(C2C(C(=O)Nc3ccc(C)c(F)c3)c3cc(OC)c(OC)cc3C(=O)N2C)cc1` (stereo not given): the Inhibition is given as 6%.

`CC[C@H](C)CNC(=O)c1ccnc(-c2cccc(CN3CCC(N4CCCC4)CC3)c2)c1.O=C(O)C(F)(F)F` showed an Inhibition of 0%.

Take `COc1ccccc1CCNc1ncnc2c1[nH]c1ccc(F)cc12`: the Inhibition was determined as 49%.

In turn, `CCc1nc(N)nc(N)c1-c1ccc(F)c(F)c1` came in with an Inhibition of 58%.

As for `C[C@@H]1CN(C(c2cccc(O)c2)c2cccc(C(=O)N(C)c3cccc(F)c3)c2)[C@@H](C)CN1C(c1cccc(O)c1)c1cccc(C(=O)N(C)c2cccc(F)c2)c1.Cl` (stereo not given in full), the Inhibition amounted to 0%.

On to `COc1cc2nc(N3CCC(NC(=O)c4cccc(N(C)C)c4)CC3)nc(N)c2cc1OC.O=C(O)/C=C\C(=O)O`, for which the Inhibition stood at 6%.

For the compound `O=C(Nc1ccc(-c2nc3ccccc3[nH]2)cc1)c1ccc(N2CCCC2)c([N+](=O)[O-])c1`, the Inhibition is given as 43%.

As for `COc1ccc(NS(=O)(=O)c2ccc(C(=O)Nc3ccc(C(F)(F)F)cc3)cc2)cc1N1CCN(CC2CC2)CC1.O=C(O)C(F)(F)F`, the Inhibition was 15%.

Compound `O=C(/C=C/c1ccc(Cl)c(Cl)c1)NCCCCCN1CCC(NC(=O)Nc2ccc3c(c2)OCO3)CC1` showed an Inhibition of 12%.

Regarding `CSc1ccc(C=CC(=O)NC(=O)c2ccccc2O)cc1`, the Inhibition stood at 2%.

With `CC(C)(C)c1ccc(CNC(=O)c2cc(CNC3CCC(N)CC3)ccc2O)cc1` (stereo not given), the Inhibition is 1%.

Turning to `CCCCN(CCCC)C(=O)CC(O)c1cc2c(Cl)cc(Cl)cc2c2cc(C(F)(F)F)ccc12` (stereo not given), the Inhibition was 0%.

With `COc1cc(CNCCCNc2nc3ncccc3[nH]2)c2[nH]cc(Br)c2c1`, the Inhibition stood at 12%.

`O=C(Cc1cccc2ccccc12)NC1CCN(c2ccnc3cc(Cl)ccc23)C1.O=C(O)C(F)(F)F` (stereo not given) returned an Inhibition of 13%.

As for `O=C1CCCC1Sc1nc2ccccc2c(=O)n1-c1ccc(Cl)c(Cl)c1` (stereo not given), the Inhibition is 10%.
